Most compounds without a hit are left out; they make up all but 6.1% or so of the library.
M1 ag: activates the M1 muscarinic receptor. CHO-M1 cells, Fluo-4 calcium fluorescence, agonist mode; hits give high values. B-score at 10 µM. hit rate 3% among 64,000;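 active = fluorescence rise, raw or as B-score row- and column-corrected plate score, outside the 99.7% band of its plate's samples, either direction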
MMP-13 inhibitor: blocks human MMP13 activity. MMP-13 fTHP FRET cleavage, Mca fluorescence. P45452. hit rate 0.07% among 65,000. inhibition, % at 4 µM;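 active = inhibition above the mean of compound-free control plate wells plus 3 SD, cut at about 14% in these data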;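 note: 0% = DMSO wells and 100% = wells with reference MMP-13 inhibitor after basal subtraction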
Cdc25B block: inhibitors of human Cdc25B phosphatase. recombinant Cdc25B, OMFP fluorescence Ex485/Em525. inhibition, %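 (compounds tested at 10 µM final in the well)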. AID 368. hit rate 0.1% among 65,000; in the data active = inhibition above about 50%
MKP-1 inh: blocks human MKP-1 phosphatase activity. AID 374. inhibition, %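 (compounds tested at a single concentration somewhere between 10 and 100 µM)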. recombinant MKP-1, OMFP hydrolysis fluorescence. hit rate 0.15% among 65,000;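 active = inhibition above about 50%, limit read from the data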;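 note: 0% = DMSO max control wells and 100% = wells with enzyme stopped by NaOH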
Target sequence (P28562 whole entry, looked up): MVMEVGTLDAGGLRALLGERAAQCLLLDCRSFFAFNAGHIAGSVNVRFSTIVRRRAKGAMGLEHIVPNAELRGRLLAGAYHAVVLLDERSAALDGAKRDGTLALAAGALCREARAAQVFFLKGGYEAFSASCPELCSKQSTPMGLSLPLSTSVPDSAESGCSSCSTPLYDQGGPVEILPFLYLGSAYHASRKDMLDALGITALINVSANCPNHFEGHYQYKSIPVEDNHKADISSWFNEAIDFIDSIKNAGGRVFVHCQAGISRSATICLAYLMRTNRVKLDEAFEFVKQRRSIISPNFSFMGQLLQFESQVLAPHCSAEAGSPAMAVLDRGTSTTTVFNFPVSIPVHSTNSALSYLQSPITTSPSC
M1 antagonist: M1 muscarinic receptor (rat) antagonism. P08482. CHO-M1 cells, Fluo-4 calcium, ACh EC80 antagonist mode; hits give low values. B-score at 10 µM. hit rate 3.4% among 64,000. AID 628;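 active = calcium fluorescence response, raw or row-and-column corrected B-score, differing from the plate sample mean either way at a set confidence level, mostly lower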
Hsp90 inh: displaces geldanamycin probe from tumor Hsp90; P07900; NCI-N417 lysate Hsp90, Cy3B-geldanamycin FP displacement; inhibition, % at 30 µM; hit rate 0.35% among 64,000; AID 429;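 active = inhibition above 50%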;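 note: 0% = tracer plus lysate wells and 100% = tracer alone without lysate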
M1 antag confirm: confirmation of rat M1 muscarinic receptor antagonists. shares compounds with M1 antagonist. CHO-M1 cells, Fluo-4 calcium, ACh EC80 antagonism; hits give low values. calcium response (max-min fluorescence) at 10 µM. hit rate 43% among 1,700. AID 677;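 active = calcium response below the same-plate mean of wells given acetylcholine alone at its 80%-effect dose, minus 3 SD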;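 note: raw fluorescence intensity difference in arbitrary instrument units and not normalized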
mGluR4 antag: selectivity test for M1 antagonists: human mGluR4 receptor; shares compounds with M1 antagonist; CHO-mGluR4 calcium flux, Fluo-4 fluorescence, glutamate EC80; hits give low values; fluorescence response (max-min) at 10 µM; hit rate 0.9% among 1,700; AID 678;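 active = fluorescence response below the plate's average for near-maximal glutamate wells, less 3 SD of those wells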;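 note: raw unnormalized fluorescence span taken in the window right after glutamate addition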
* hit, by the source's call; i = inactive; / = no result shown.

SMILES | M1 ag | MMP-13 inhibitor | Cdc25B block | MKP-1 inh | M1 antagonist | Hsp90 inh | M1 antag confirm | mGluR4 antag
COc1cc2c(cc1OC)C(C(=O)N1CCCC1)C(c1ccccc1F)N(C)C2=O (configuration not stated) | -1.2 | 3 | -5 | 6 | -0.0072 | / | / | /
COc1ccc(NC(=O)C2CCCN2S(=O)(=O)c2cccc3cccnc23)c(OC)c1 (configuration not stated) | -0.11 | 4 | -15 | 9 | 1.3 | -2 | / | /
CC(C)(C)c1cc(C(=O)NCc2ccccc2)ccn1 | -2 | 3 | 1 | 28 | -4.2* | / | 679 | 217
COC(=O)c1ccc(NC(=O)CCN2CCCCC2)cc1 | 0.071 | 1 | 0 | -2 | -1.3* | -1 | 553* | 264
CCn1c(SCc2ccc(OC)cc2)nnc1-c1ccncc1 | -1.1 | 0 | 3 | -7 | -0.022 | -4 | / | /
C=CCSc1nnc2c(n1)OC(c1cccnc1)N(C(C)=O)c1ccccc1-2 (configuration not stated) | -0.53 | -4 | -7 | 2 | -4.2* | 2 | 373* | 224
COc1ccc(-n2c3c(cc(C(=O)Nc4ccc5c(c4)C(=O)NC5=O)c2=O)C(=O)CCC3)cc1 | 1.2 | -1 | -2 | 9 | 0.055 | -4 | / | /
COCCCNC(=O)Nc1ccc(Br)cc1Cl | 1.4 | 6 | -10 | 8 | 0.68 | 1 | / | /
CCN(CC)S(=O)(=O)c1ccc(C(=O)OC2CCCCC2CN(C)C)cc1 (configuration not stated) | 0.048 | -1 | -13 | -9 | -4.6* | -1 | 509 | 219
COC(=O)c1cccc(NC(=O)c2nn(C)c(=O)c3ccccc23)c1 | 2.1 | -6 | 2 | 23 | 0.26 | 1 | / | /
OC(COCc1ccc(Cl)cc1)CN1CCN(CC(O)COCc2ccc(Cl)cc2)CC1 (configuration not stated) | 0.68 | 2 | -31 | -6 | -1.9* | 1 | 444* | 255
Nc1ncc(Br)cc1S(=O)(=O)NCCC(=O)N1CCN(c2ncccn2)CC1 | -0.64 | -7 | 1 | 28 | -2.9* | -5 | 550 | 256
Cc1ccc(S(=O)(=O)N2CCN(C(=O)C3Cc4ccccc4CN3C(=O)c3ccco3)CC2)cc1 (configuration not stated) | 0.72 | -1 | 2 | 39 | 0.0022 | -2 | / | /
Cc1ccc(C(=O)C2=C(O)C(=O)N(CCN3CCOCC3)C2c2ccccn2)o1 (configuration not stated) | -0.04 | 0 | 2 | -18 | -0.81 | -7 | / | /
CCC(=O)N(Cc1cc(=O)[nH]c2ccccc12)C1CCCCC1 | 0.0057 | 5 | 4 | -10 | 0.58 | -11 | / | /
COc1ccc(NC(=O)Cn2nnc(C(N)=O)c2N)c(OC)c1 | -0.36 | -2 | 9 | 0 | 0.15 | 1 | / | /
COCCNC(=O)CSCc1nc(-c2ccc(SC)cc2)oc1C | -0.03 | -12 | -18 | 26 | 0.68 | -4 | / | /
COc1ccccc1-c1ccc(=O)n(CC(=O)NC(C)(C)C)n1 | 0.71 | 1 | -5 | 30 | 0.35 | 3 | / | /
Cc1noc(C)c1COC(=O)c1cc(C)n(-c2ccccc2)c1C | 0.34 | -5 | -12 | 30 | -2.7* | -1 | 531 | 220
N#Cc1nc(COc2ccccc2F)oc1N1CCCCCC1 | 0.39 | 3 | -1 | -8 | -1.9* | -6 | 572 | 235
COCCNC(=O)C(C)N(c1ccc(Oc2ccccc2)cc1)S(C)(=O)=O (configuration not stated) | 0.0089 | 1 | 1 | 4 | -0.13 | -2 | / | /
Cc1ccc2c(c1)N(CCC(=O)NC1CC1)C(=O)C(C)O2 (configuration not stated) | 0.0041 | -1 | -8 | 6 | -4* | -1 | 671 | 235
O=C(OCCN1CCCCC1)c1ccccc1Cl | -0.096 | 1 | -3 | -12 | -2.6* | -2 | 543 | 230
Cn1c(Cc2ccccc2)nnc1SCC(=O)c1ccc(Br)s1 | -0.017 | 2 | -5 | 11 | -1.7* | -3 | 461* | 257
CCCCn1nnnc1NCc1cccnc1 | 0.021 | -2 | -11 | 1 | 0.31 | -2 | / | /
CCCn1cc(SCC(=O)Nc2nnc(C)s2)c2ccccc21 | 0.72 | -1 | 3 | 1 | 0.34 | -4 | / | /

Screening data as filed in PubChem.
